Reference: PubChem BioAssay (NCATS)
Inconclusive results are not listed. Activity calls are given as the source filed them. The call rests on the fitted dose curve; in most records, active means well fitted curve in the direction sought with a large enough effect; inconclusive means small, poorly fitted or top-dose-only effect, or another doubt; inactive means no such curve, though single readings can be large; an effect the other way counts as inactive or inconclusive.

Assays:
[1] = biological target: Glutathione peroxidase 1 (Homo sapiens) (UniProt P07203); test: Primary qHTS Assay for Inhibitors of Recombinant Selenoprotein Glutathione Peroxidase 1 (GPX1) (AID 1845191); further: nearly all actives have a fitted effect of over 65% in size
Glutathione peroxidase 1 (Homo sapiens), sequence (P07203 whole entry, looked up): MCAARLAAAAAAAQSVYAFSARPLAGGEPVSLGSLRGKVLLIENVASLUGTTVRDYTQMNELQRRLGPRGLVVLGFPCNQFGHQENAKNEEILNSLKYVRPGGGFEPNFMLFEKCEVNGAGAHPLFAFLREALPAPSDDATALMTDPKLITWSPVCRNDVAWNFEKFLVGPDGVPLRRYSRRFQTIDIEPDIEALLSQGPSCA
Procedure, shortened: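 NADPH consumption tracked by fluorescence at 340/450 nm between t=0 and t=15 min, room temperature. Final mix: 10 nM GPX1, 100 nM glutathione reductase, 1 mM GSH, 0.5 mM NADPH, 0.5 mM cumene hydroperoxide, 0.01% BSA; 30 min compound–enzyme preincubation.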

[2] = biological target: Phospholipid hydroperoxide glutathione peroxidase GPX4 (Homo sapiens) (UniProt P36969); test: Primary qHTS Assay for Inhibitors of Recombinant Selenoprotein Glutathione Peroxidase 4 (GPX4) (AID 1845192); further: nearly all actives have a fitted effect of over 65% in size
Phospholipid hydroperoxide glutathione peroxidase GPX4 (Homo sapiens), sequence (P36969 whole entry, looked up): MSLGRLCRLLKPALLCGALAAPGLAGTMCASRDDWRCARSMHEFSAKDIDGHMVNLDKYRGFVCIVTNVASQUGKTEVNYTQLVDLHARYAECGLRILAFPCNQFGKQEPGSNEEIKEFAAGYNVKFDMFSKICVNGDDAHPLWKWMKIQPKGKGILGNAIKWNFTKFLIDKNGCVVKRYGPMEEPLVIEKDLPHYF
Procedure, shortened: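 NADPH consumption followed by fluorescence at 340/450 nm, t=0 and after 15 min at room temperature. Reaction started with cumene hydroperoxide (0.5 mM final) after 30 min compound–GPX4 preincubation; final 200 nM GPX4, 100 nM GR, 1 mM GSH, 0.5 mM NADPH.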

[3] = biological target: Luciferin 4-monooxygenase (Photinus pyralis) (UniProt P08659); test: Primary firefly luciferase (FLuc) qHTS assay for identification of artifact compounds. (AID 1845220); further: series mostly up to about 54 µM; nearly all actives have a fitted effect of over 60% in size
Procedure, shortened: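 Cell-free, 1536-well qHTS. Buffer pH 7.6 with 0.01% Tween-20 and 0.05% BSA; 10 uM D-luciferin, 10 uM ATP; 10 nM P. pyralis luciferase; luminescence after 5 min.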

[4] = Primary fluorescence-based thiol-reactive (MSTI) qHTS assay for identification of artifact compounds. (AID 1845221);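 further: series mostly up to about 54 µM; thiol-reactive compounds lower the probe fluorescence signal; nearly all actives have a fitted effect of over 65% in size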
Procedure, shortened: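 Probe: MSTI 4 uM, PBS pH 7.4, 2% DMSO. Incubation 1 h, RT, light-protected. Readout fluorescence 525/598 nm.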

[5] = test system: Nanoluciferase (engineered Oplophorus gracilirostris luciferase); test: Primary Nanoluciferase (NLuc) qHTS assay for identification of artifact compounds. (AID 1845222); further: series mostly up to about 54 µM
Procedure, shortened: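 Compounds are pinned into diluted (1:55) conditioned medium of NLuc-expressing S16 cells and held 15 min at room temperature protected from light. Nano-Glo substrate follows, and luminescence is read 5 min later.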

[6] = Primary redox qHTS assay for identification of artifact compounds. (AID 1845223)
Procedure, shortened: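 Redox-cycling detection via DTT (250 uM final) oxidation coupled to Amplex Red (25 uM)/HRP (250 mU/mL) in HBSS. 15 min preincubation plus 30 min after DTT, room temperature. Ex/Em 525/598 nm; 4-parameter Hill fit against DMSO and 10 uM DA3003.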

[7] = Quantitative High-Throughput drug screen in 47 multiple myeloma cell lines against the NCATS MIPE library collection: Delta47_JCRB cell viability assay (AID 1918925; further: potency means the concentration at half of the fitted maximal effect; nearly all actives have a fitted effect of over 45% in size)
Procedure, shortened: (§1)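 We plated 500 myeloma cells per well, pinned in MIPE 4.0 compounds, and incubated for 48 hours at 37C. ATP was then quantified with CellTiter-Glo, with DMSO and media-only wells defining 100% and 0%.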

[8] = Quantitative High-Throughput drug screen in 47 multiple myeloma cell lines against the NCATS MIPE library collection: AMO1_DSMZ cell viability assay (AID 1918927; further: nearly all actives have a fitted effect of over 30% in size; further: potency means the concentration at half of the fitted maximal effect)
Procedure, shortened: as §1

[9] = Quantitative High-Throughput drug screen in 47 multiple myeloma cell lines against the NCATS MIPE library collection: ARD_JJKsccE7 cell viability assay (AID 1918929; further: potency means the concentration at half of the fitted maximal effect)
Procedure, shortened: as §1

[10] = Quantitative High-Throughput drug screen in 47 multiple myeloma cell lines against the NCATS MIPE library collection: KMM1_JCRB cell viability assay (AID 1918960); further: nearly all actives have a fitted effect of over 30% in size; further: potency means the concentration at half of the fitted maximal effect
Procedure, shortened: (§2)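 Viability screen: myeloma cells (500/well) incubated 48 h at 37 °C, humidified 5% CO2, with pinned library compounds; CellTiter-Glo added, luminescence read; DMSO wells set 100%, medium-only wells 0%.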

[11] = Quantitative High-Throughput drug screen in 47 multiple myeloma cell lines against the NCATS MIPE library collection: KHM11_PLB cell viability assay (AID 1918962); further: nearly all actives have a fitted effect of over 35% in size; further: potency means the concentration at half of the fitted maximal effect
Procedure, shortened: (§3)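 Myeloma cells (500 per well) were exposed to MIPE 4.0 compounds by pin transfer and incubated 48 hours at 37C, 5% CO2. Viability was read as ATP by CellTiter-Glo luminescence, normalised to DMSO (100%) and media-only (0%) wells.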

[12] = Quantitative High-Throughput drug screen in 47 multiple myeloma cell lines against the NCATS MIPE library collection: JIM3_ECACC cell viability assay (AID 1918963; further: nearly all actives have a fitted effect of over 35% in size; further: potency means the concentration at half of the fitted maximal effect)
Procedure, shortened: as §3

[13] = Quantitative High-Throughput drug screen in 47 multiple myeloma cell lines against the NCATS MIPE library collection: INA6_PLB cell viability assay (AID 1918965; further: nearly all actives have a fitted effect of over 55% in size; further: potency means the concentration at half of the fitted maximal effect)
Procedure, shortened: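 CellTiter-Glo ATP luminescence gave viability after 48 h compound treatment at 37C of 500 multiple myeloma cells per well. Normalisation used DMSO-only wells as 100% and media-only wells as 0% viability; primary qHTS of approved and investigational drugs.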

[14] = Quantitative High-Throughput drug screen in 47 multiple myeloma cell lines against the NCATS MIPE library collection: EJM_DSMZ cell viability assay (AID 1918926; further: nearly all actives have a fitted effect of over 30% in size; further: potency means the concentration at half of the fitted maximal effect)
Procedure, shortened: as §1

[15] = Quantitative High-Throughput drug screen in 47 multiple myeloma cell lines against the NCATS MIPE library collection: Karpas620_DSMZ cell viability assay (AID 1918959); further: nearly all actives have a fitted effect of over 30% in size; further: potency means the concentration at half of the fitted maximal effect
Procedure, shortened: as §3

[16] = Quantitative High-Throughput drug screen in 47 multiple myeloma cell lines against the NCATS MIPE library collection: FR4_PLB cell viability assay (AID 1918924; further: nearly all actives have a fitted effect of over 35% in size; further: potency means the concentration at half of the fitted maximal effect)
Procedure, shortened: as §3

[17] = Quantitative High-Throughput drug screen in 47 multiple myeloma cell lines against the NCATS MIPE library collection: JIM1_ECACC cell viability assay (AID 1918964; further: potency means the concentration at half of the fitted maximal effect)
Procedure, shortened: as §1

[18] = Quantitative High-Throughput drug screen in 47 multiple myeloma cell lines against the NCATS MIPE library collection: JJN3_DSMZ cell viability assay (AID 1918966; further: nearly all actives have a fitted effect of over 50% in size; further: potency means the concentration at half of the fitted maximal effect)
Procedure, shortened: as §1

[19] = Quantitative High-Throughput drug screen in 47 multiple myeloma cell lines against the NCATS MIPE library collection: ARP1_JJKsccF8 cell viability assay (AID 1918928; further: nearly all actives have a fitted effect of over 40% in size)
Procedure, shortened: as §2

Measured: Potency

NC(=O)c1cccc(-c2cc(Nc3ccc(OC(F)(F)F)cc3)ncn2)c1
active: [7] 18.7 µM | [8] 18.7 µM | [9] 14.8 µM | [10] 14.8 µM | [11] 14.8 µM | [12] 18.7 µM | [13] 14.8 µM
inactive: [1] | [2] | [3] | [4] | [5] | [6]

CC(C)[C@H](CO)Nc1nc(Nc2ccc(C(=O)O)c(Cl)c2)c2ncn(C(C)C)c2n1
inactive: [1] | [2] | [3] | [5] | [6]
active: [7] 1.48 µM | [11] 0.0148 µM | [13] 0.059 µM

CN[C@@H](C)C(=O)N[C@H]1CN(C(=O)CC(C)C)CC[C@H]2CC[C@@H](C(=O)NC(c3ccccc3)c3ccccc3)N2C1=O
active: [14] 16.6 µM | [8] 2.96 µM | [9] 7.43 µM | [15] 1.18 µM | [12] 9.35 µM | [13] 8.33 µM
inactive: [1] | [2] | [3] | [4] | [5] | [6]

O=C(N[C@@H](c1ccccc1)[C@@H]1CCCCN1)c1cccc(C(F)(F)F)c1Cl
inactive: [1] | [2] | [16] | [15] | [10] | [12] | [17] | [13] | [18]
active: [7] 14.8 µM | [14] 18.7 µM

CC(C)(C(=O)NCC(F)(F)C(F)(F)F)C(=O)N[C@@H]1C(=O)Nc2ccccc2-c2ccccc21
active: [8] 18.7 µM | [15] 2.35 µM | [10] 18.7 µM
inactive: [1] | [2] | [16] | [14] | [19]

COc1ccc(-c2nc(N3CCOCC3)c3sc(CN(C)c4ncc(C(=O)NO)cn4)cc3n2)cn1
inactive: [1] | [2] | [19] | [13]
active: [14] 0.0042 µM | [8] 0.001 µM | [9] 0.001 µM | [15] 0.001 µM | [10] 0.001 µM | [17] 0.001 µM | [18] 0.0019 µM

COc1cccc(-c2cc(=O)c3ccccc3o2)c1N
active: [8] 16.6 µM | [11] 5.26 µM | [12] 3.72 µM | [13] 2.35 µM
inactive: [1] | [2] | [14] | [9] | [15]

NC(=O)[C@@H](CCC(F)(F)F)N(Cc1ccc(-c2ncon2)cc1F)S(=O)(=O)c1ccc(Cl)cc1
inactive: [1] | [2] | [8] | [9] | [15] | [11]
active: [16] 16.6 µM | [14] 20.9 µM | [13] 26.4 µM

O=c1cc(-c2cccc3c2Sc2ccccc2S3)oc(N2CCOCC2)c1
inactive: [1] | [2]
active: [16] 26.4 µM | [7] 5.26 µM | [8] 16.6 µM | [15] 18.7 µM | [12] 16.6 µM | [17] 16.6 µM

Cc1ccc(C(C)(O)c2nc3ccccc3s2)c(C)c1 (stereo not given)
inactive: [1] | [2] | [19] | [9] | [15] | [10] | [12] | [13] | [18]
active: [8] 20.9 µM

CCNc1cc(NC2CCC(O)CC2)nc(Nc2ccc3c(ccn3Cc3ccccc3)c2)n1 (stereo not given)
active: [16] 26.4 µM | [14] 18.7 µM | [12] 20.9 µM | [13] 16.6 µM
inactive: [1] | [2]
